Compound activity: PubChem BioAssay, National Center for Advancing Translational Sciences (NCATS)
Compounds with a hit are over-represented: about 12% of the library has one in this group of screens.
Pf growth 48h: Primary qHTS for delayed death inhibitors of the malarial parasite plastid, 48 hour incubation; P. falciparum luciferase growth in erythrocytes, 48 h; Potency, µM (doses to about 28.7 µM), for inactives: at the highest dose activity change, negative = inhibition, most hits filed as inhibitors; actives 5.9% (n = 310,000); note: % is set by controls: 0 for no effect and ±100 for the full control effect
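Cell-based growth assay: transgenic P. falciparum expressing firefly luciferase, cultured in red cells within RPMI 1640 containing 0.5% w/v Albumax, 24 mM bicarbonate and gentamycin. A drop in luciferase activity indicates inhibition.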
SARS PLP yeast: qHTS of Yeast-based Assay for SARS-CoV PLP | S. cerevisiae expressing SARS-CoV PLpro, growth rescue | Potency, µM (titrated, usually from 32.9 µM), for the others: top-dose activity, positive = growth rescue, hits mostly activators | actives 0.19% (n = 330,000) | AID 485353, 2010; calls by dose curve; note: 0% is about no effect; nearly all actives have a fitted effect of over 55% in size
Sm TGR block: qHTS Assay for the Inhibitors of Schistosoma Mansoni Peroxiredoxins; Schistosoma mansoni thioredoxin glutathione reductase (TGR), Q962Y6; purified TGR, DTNB reduction, TNB absorbance 405 nm; Potency, µM (doses to about 114 µM), inactives show at the highest dose activity change, negative = inhibition, most hits filed as inhibitors; actives 3% (n = 360,000); AID 485364, 2010; note: % is set by controls: 0 for no effect and ±100 for the full control effect; nearly all actives have a fitted effect of over 60% in size
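Kinetic colorimetric format: TGR-catalysed, NADPH-driven DTNB reduction monitored via TNB absorbance. Enzyme dispensed at 20 nM; compound exposure 15 min at room temperature before reaction start.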
Pf growth 96h: Primary qHTS for delayed death inhibitors of the malarial parasite plastid, 96 hour incubation; P. falciparum luciferase reporter growth, 96 h; Potency, µM (highest dose often 28.7 µM), for inactives: at the top dose activity change, negative = inhibition, usual class: inhibitors; actives 6.9% (n = 320,000); AID 504834, 2011; note: % is set by controls: 0 for no effect and ±100 for the full control effect
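Plates of compound plus infected erythrocytes (2% hematocrit, 0.05% parasitemia final) incubate 96 hours, 37 C, 5% CO2. Detection reagent added; reduced luminescence from the parasites' luciferase reporter flags inhibition.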
* hit, by the source's call; ? = inconclusive; · = no result given; [ ] = remark or other dose. Unless noted, calls come from the whole dose curve; as a rule, active = well fitted curve in the direction sought with a large enough effect; inconclusive = small, poorly fitted or top-dose-only effect, or another doubt; inactive = no such curve, though single readings can be large; an effect the other way counts as inactive or inconclusive. Potency is the fitted concentration of half-maximal effect.

SMILES	Pf growth 48h	SARS PLP yeast	Sm TGR block	Pf growth 96h
CCN(C(=O)CSc1nc2cc(C(F)(F)F)ccc2n1Cc1ccccc1)C1CCS(=O)(=O)C1 (centres undefined)	10µM*	-32%	0%	9.3µM*
CCCCn1cc(C(=O)c2cc(Br)ccc2O)cc(C#N)c1=O	1.7µM*	-16%	-23%	2.1µM*
Cc1nn(C2CCOC(C)(C)C2)c2c1C(c1ccc3c(c1)OCO3)SCC(=O)N2 (centres undefined)	?	-8%	-36%	9.3µM*
CCOc1ccc(CNS(=O)(=O)c2c(C(=O)N3CCCCCC3)c(C)n(C)c2C)cc1OC	·	·	-3%	·
CCOc1ccc(NC(=O)CN2CCN(CC(=O)c3ccc(OCC)cc3)CC2)cc1	?	-13%	22µM*	32%
CCc1sc(Nc2cccc(C)c2C)nc1-c1cc2cccc(OC)c2oc1=O	·	·	7%	·
CC(O)[C@H]1CC[C@H]2[C@@H]3CC[C@H]4C[C@H](O)CC[C@]4(C)[C@H]3[C@H](O)C[C@]12C (some centres undefined)	2%	3%	-11%	19%
Cc1cc(C)c2[nH]c(=O)c(CN(CC3CCCO3)C(=S)Nc3ccccc3)cc2c1 (centres undefined)	-9%	23%	-6%	-5%
O=Cc1ccc(C(=O)OCC(=O)Nc2ccc(F)cc2F)cc1	27%	-1%	-1%	10%
CCOC(=O)Cc1csc(NC(=O)CN2CCOCC2)n1	?	1%	?	9.3µM*
COc1ccccc1CCNC(=O)C(=O)NCC(c1ccco1)S(=O)(=O)c1cccs1 (centres undefined)	·	·	18µM*	·
CCCCOc1cccc(C(=O)O)c1	7%	-5%	6%	?
Cc1cccc(NC(=O)Nc2ccc3c(c2)N(C)C(=O)CS3)n1	·	-3%	1%	10µM*
Cc1ccc(N2CN(Cc3cccnc3)CNC2=S)c(C)c1	8%	-14%	-17%	0%
COC(=O)C1(C)NC(c2ccc(O)cc2)C2C(=O)N(c3ccc(C)cc3)C(=O)C21 (centres undefined)	30%	-2%	?	4.7µM*
COc1ccccc1N1CCN(C2CCN(S(=O)(=O)c3ccc4ccccc4c3)CC2)CC1	13µM*	3%	-30%	?
CCC(C)C(=O)N[C@@H](c1ccccc1)[C@@H](O)C(=O)O[C@H]1C[C@@]2(O)[C@@H](OC(=O)c3ccccc3)C3[C@](C)(C(=O)[C@H](OC(C)=O)C(=C1C)C2(C)C)[C@@H](O)C[C@H]1OC[C@@]31OC(C)=O (some centres undefined)	0.47µM*	-3%	1%	0.23µM*
COc1ccc(C(C[N+](=O)[O-])c2c(-c3ccccc3)cc3ccccn23)c(OC)c1 (centres undefined)	10µM*	-23%	56µM*	·
N#Cc1ccc(CN2CCN(c3ccc(S(=O)(=O)N4CCCC4)cn3)CC2)cc1	?	3%	-1%	?
COc1ccc2nc3oc(C(=O)N4CCN(c5cc(C)ccc5C)CC4)cc3cc2c1	·	·	89µM*	·
COc1ccc(C(=O)NC(=S)Nc2ccc(CN3CCOCC3)cc2)cc1Br	?	28%	14µM*	?
CC(Oc1ccc(NC(=O)c2ccco2)cc1)C(=O)N1c2ccccc2CC1C (centres undefined)	?	2%	-4%	5.2µM*
Cc1ccc(NC(=O)COC(=O)CCc2ccccc2)cc1S(=O)(=O)N1CCOCC1	·	0%	·	·
COc1ccc(-c2cc(C(=O)OCC(=O)c3c(N)n(C)c(=O)n(C)c3=O)c3ccccc3n2)cc1	21%	0%	0%	40%
CCCCCN(C(=O)CCC(=O)OCC(=O)c1cccc(OC)c1)c1c(N)n(CCCC)c(=O)[nH]c1=O	0%	3%	4%	0%
SMILES	Pf growth 48h	SARS PLP yeast	Sm TGR block	Pf growth 96h
O=C(Nc1ccccc1F)c1nc(SCc2ccc(F)cc2)ncc1Cl	·	·	3%	·
Cc1ccc2cc(C(c3nnnn3CC3CCCO3)N3CCc4ccccc4C3)c(=O)[nH]c2c1 (centres undefined)	?	-7%	?	151%
CCOC(=O)C(=O)C1=C(N2CCOCC2)/C(=C\c2cccc([N+](=O)[O-])c2)CC1	22%	-15%	40µM*	67%
CCn1c(SCC(=O)N2CCOCC2)nc2c([nH]c3ccccc32)c1=O	?	-1%	4%	13µM*
O=C(CN(c1ccc(F)cc1)S(=O)(=O)c1ccc2c(c1)OCCO2)N1CCOCC1	7%	6%	8%	1µM*
O=S(=O)(NC(=NC1CCCCC1)c1ccccc1)c1ccc(F)cc1	?	1%	-7%	9.3µM*
O=P1(NCCCn2cc[n+](Cc3nc4ccccc4[nH]3)c2)C=C(c2ccccc2)OC(c2ccccc2)=C1	12µM*	-3%	3%	2.3µM*
COc1ccc2c(=O)c3c(=O)n(CCc4ccccc4)c(C(C)C)nc3oc2c1	7.4µM*	0%	0%	5.2µM*
COc1ccc(C(=O)Cn2nc(CNc3ccc(Br)cc3)[n+]3c2CCCCC3)cc1	1µM*	0%	0%	1.9µM*
Cc1n[nH]c(C)c1CCCCOc1ccccc1[N+](=O)[O-]	34%	-5%	1%	?
Cn1c(SCC(=O)N2CC(=O)Nc3ccccc32)nc2ccccc2c1=O	?	-4%	-25%	?
C#C[C@]1(O)CC[C@H]2[C@H]3[C@H](CC[C@@]21C)C1=C(CC(=O)CC1)C[C@@H]3C	-5%	·	·	-26%
CCCCCNC(=O)c1cn(CC)c2cc(N3CCN(C)CC3)c(F)cc2c1=O	?	2%	-16%	15µM*
C[N+]12CCCCC1C(COC(=O)c1ccc3c(c1)OCO3)CCC2 (centres undefined)	9.3µM*	0%	11%	·
COc1ccc(OC)c(S(=O)(=O)N2CCC(C(=O)Nc3ccccc3)CC2)c1	7%	2%	13%	?
CCC(C)(C)C1CCc2[nH]nc(C(=O)O)c2C1 (centres undefined)	-15%	-1%	1%	60%
CCC(Sc1nc2c(c(=O)n1CC)SC(C)C2)C(=O)OC (centres undefined)	?	-15%	-8%	0.37µM*
COc1ccc(CNC(=O)Cn2c(=O)nc(-c3ccccc3)c3cc(Cl)ccc32)cc1OC	·	·	1%	·
Brc1ccc(-c2ccc(/C=N/Nc3nncc(-c4ccccc4)n3)o2)cc1	·	1%	-12%	-2%
Cc1cc(=O)[nH]c(SCC(=O)Nc2nonc2C)n1	14%	1%	9%	0%
NCC[C@H](O)C(=O)N[C@@H]1C[C@H](N)[C@@H](O[C@H]2O[C@H](CN)CC[C@H]2N)[C@H](O)[C@H]1O[C@H]1O[C@H](CO)[C@@H](O)[C@H](N)[C@H]1O	-5%	·	·	-17%
COc1cccc(NC(=O)COC(=O)c2ccccc2C(=O)N(C)c2ccccc2)c1	?	-2%	-8%	-29%
